# Rows were chosen to be rich in hits. Some 7.5% of all compounds tested hit in one or more screens of this group.
# Rab9 prom act – activators of Rab9 promoter | Huh7 Rab9 promoter-luciferase reporter, luminescence, 24 h | 2.8% of 320,000 active | Potency, µM (series often up to 9.22 µM), without a hit: top-dose activation, negative = inhibition, usual class: activators; further: % of control where 0% means no effect; nearly all actives have a fitted effect of over 60% in size
#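 Luminescence from Amplite-detected luciferase (10 minutes, ambient) reports Rab9 promoter activation. Before that, stable Rab9-luciferase Huh7 cells (1500/well, reduced-serum OP-MEM I plus 10% FBS) were exposed to compound for 24 hours at 37C.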
# NPC1 promoter act – activates the NPC1 promoter; Huh7 NPC1 promoter luciferase reporter, 24 h; Potency, µM (top dose mostly 9.22 µM), for inactives: at the top dose activation, actives largely listed as activators; 2.4% of 320,000 active; AID 485313; further: % of control where 0% means no effect; nearly all actives have a fitted effect of over 60% in size
#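 Compounds in DMSO were transferred onto Huh7 NPC1-luciferase reporter cells pre-incubated 2 h; after 24 h at 37 °C, Amplite reagent was dispensed and luminescence recorded 10 min later.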
# ELG1 genotox – genotoxicity induction in ELG1-luciferase HEK293T cells; Potency, µM (top dose mostly 46 µM), for the others: at the highest dose activity change, positive = activation, most hits filed as activators; HEK293T ELG1-luciferase reporter, luminescence, 16 h; 1.3% of 330,000 active; further: % of control where 0% means no effect; nearly all actives have a fitted effect of over 60% in size
#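 DMSO vehicle served as control against compound-treated ELG1-luciferase HEK293T cells; exposure lasted 16 hr at 37 °C and 5% CO2, followed by ONE-Glo luminescence detection after 30 min.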
# FLuc counter – firefly luciferase modulation, counter-screen for miR-21 project. purified FLuc, Km substrates, luminescence inhibition. Potency, µM (series often up to 57.5 µM), for inactives: top-dose activity change, negative = inhibition, actives largely listed as inhibitors. 6.9% of 360,000 active. AID 588342;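 further: plate controls were vehicle for no effect and reference inhibitor for full effect; nearly all actives have a fitted effect of over 55% in size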
# Target sequence (P08659 whole entry, looked up): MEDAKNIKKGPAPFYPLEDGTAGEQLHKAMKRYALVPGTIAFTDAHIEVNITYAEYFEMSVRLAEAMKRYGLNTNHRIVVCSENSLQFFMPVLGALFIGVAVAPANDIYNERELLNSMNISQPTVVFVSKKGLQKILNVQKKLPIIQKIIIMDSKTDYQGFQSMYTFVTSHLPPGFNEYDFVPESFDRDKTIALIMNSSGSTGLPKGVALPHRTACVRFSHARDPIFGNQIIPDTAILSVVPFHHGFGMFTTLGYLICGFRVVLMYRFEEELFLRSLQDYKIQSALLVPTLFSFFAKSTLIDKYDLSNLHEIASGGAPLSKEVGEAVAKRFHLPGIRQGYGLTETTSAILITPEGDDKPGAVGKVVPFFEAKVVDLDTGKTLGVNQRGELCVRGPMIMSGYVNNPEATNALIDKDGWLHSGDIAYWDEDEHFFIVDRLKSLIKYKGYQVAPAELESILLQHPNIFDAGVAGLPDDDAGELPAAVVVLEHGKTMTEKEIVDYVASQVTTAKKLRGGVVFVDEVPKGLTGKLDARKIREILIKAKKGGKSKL
#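 Biochemical qHTS of compounds, final roughly 60 µM downward over six points, against 10 nM purified firefly luciferase using Km concentrations of substrates (10 uM D-luciferin, 10 uM ATP) in Tris acetate pH 7.5 buffer; luminescence output.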
# SMN2 splice up – SMN2 splice variant enhancement; HEK293 SMN2-luciferase splicing reporter, luminescence, 30-36 h; Potency, µM (doses to about 46.1 µM), without a hit: at the top dose activity change, positive = activation, hits mostly activators; 2.8% of 210,000 active; further: % of control where 0% means no effect; nearly all actives have a fitted effect of over 55% in size
#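 HEK293 cells carry an SMN2 […]–luciferase reporter in which exon 7 inclusion puts luciferase in frame. Cells were plated 10-12 h before compound addition, then incubated 30-36 h at 37C. ONE-Glo luminescence was read; sodium butyrate at 4.5 mM final served as control.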
# KinaseGlo FLuc – Kinase-Glo luciferase inhibition (counter-screen) | Q27757 | Kinase-Glo luciferase, ATP luminescence, 8 min | Potency, µM (series often up to 38.3 µM), without a hit: at the highest dose activity change, negative = inhibition, usual class: inhibitors | AID 1379 | 0.28% of 200,000 active; further: on the % scale 0 is the no-effect control and ±100 the full control effect; nearly all actives have a fitted effect of over 60% in size
#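 Light output from Kinase-Glo luciferase with luciferin and 10 uM ATP in 50 mM imidazole pH 7.2, KCl, MgCl2, Tween 20, BSA; compound pin-delivered, 8-min ambient incubation, then luminescence read.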
# * = called active by the depositor; ? = inconclusive; · = no result shown; [ ] = dose if it differs, or a comment. The call rests on the fitted dose curve; in most records, active means well fitted curve in the direction sought with a large enough effect; inconclusive means small, poorly fitted or top-dose-only effect, or another doubt; inactive means no such curve, though single readings can be large; an effect the other way counts as inactive or inconclusive. Potency means the concentration at half of the fitted maximal effect.
SMILES,Rab9 prom act,NPC1 promoter act,ELG1 genotox,FLuc counter,SMN2 splice up,KinaseGlo FLuc
N/C(=N\OC(=O)/C=C/c1ccccc1)c1cccnc1,11%,0%,?,12µM*,2%,-7%
O=C(O)c1cccc2c1-c1ccccc1/C2=N\Nc1ccccc1,?,3.2µM*,12%,11µM*,·,·
CS(=O)(=O)N1CCC2(CC1)CN(Cc1nccs1)C2,·,·,·,·,-7%,1%
COc1cc(OC)cc(C(=O)NC2=NCCS2)c1,26%,3%,?,11µM*,8%,-6%
Cc1ccccc1C(=O)Nc1ccc(C(=O)N/N=C/c2ccncc2)cc1,1%,7%,8%,-17%,-23%,3%
COc1ccc2oc(=O)c(C(=O)Nc3ccccc3C)cc2c1,3.2µM*,3.2µM*,?,1.7µM*,·,·
CCOCC(=O)Nc1cc(C(=O)NCCc2ccccc2)ccc1Cl,2µM*,1µM*,?,-15%,·,0%
O=[N+]([O-])c1ccc(-c2cnc[nH]2)cc1,19%,17%,8%,?,·,·
O=C(Nc1nc(-c2ccccc2)cs1)c1cccs1,3.5µM*,?,4%,8.5µM*,·,·
Cc1ccc(/C=C/C(=O)Nc2nccs2)o1,1.8µM*,2.8µM*,?,8.5µM*,11µM*,-4%
O=C1N=C(N2CCN(c3ccccc3)CC2)S/C1=C/c1cccs1,3%,7%,-5%,?,4%,-2%
Cc1onc(NC(=O)NC(=O)c2ccccc2F)c1Br,18%,18%,?,?,·,·
Clc1cccc(-c2cc3nc4c(c(N5CCOCC5)n3n2)CCCC4)c1,10%,7%,-2%,?,17%,-4%
Cn1ncc(Cl)c1C(=O)Nc1nc2ccc(Cl)cc2s1,?,3.2µM*,?,2.1µM*,3.5µM*,-18%
O=C(COC(=O)C12CC3CC(CC(C3)C1)C2)Nc1ccccc1F,2%,0%,5%,11µM*,-6%,2%
Cc1nn(-c2ccccc2)c2sc(C(=O)O)cc12,3%,1%,0%,?,?,0%
COc1cc(OC)cc(C(=O)Nc2ccc(S(=O)(=O)Nc3onc(C)c3C)cc2)c1,·,·,·,?,5%,·
Cn1c(CO)nc2cc(N)ccc21,0%,0%,-1%,17µM*,·,-2%
COc1ccc(OC(=O)c2cnn(-c3ccccc3)c2C)cc1,3.2µM*,3.2µM*,?,4.8µM*,?,-6%
Cc1ccccc1NC(=O)CSc1nnc(-c2cccc(Cl)c2)o1,·,·,·,-14%,·,·
COc1cc(OC)cc(-c2sc3ccc(OC)cc3c2C#CC2(N)CCCCC2)c1,·,·,-4%,·,·,·
CN(C)/C=C/C(=O)c1ccn(S(=O)(=O)c2ccccc2)c1,-3%,-4%,-5%,2%,·,·
COc1ccc(-c2nc(C#N)c(NC(C)C)o2)cc1,?,?,27%,13µM*,5%,-3%
Cc1[nH]n(-c2ccccc2)c(=O)c1N=Nc1ccccc1,?,?,?,4.8µM*,14µM*,-1%
COc1ccccc1NC(=O)N1CCCC1C(=O)NCc1ccccc1Cl (stereo not drawn),3%,-2%,-3%,1%,·,·
SMILES,Rab9 prom act,NPC1 promoter act,ELG1 genotox,FLuc counter,SMN2 splice up,KinaseGlo FLuc
Cc1cc(C(=O)N/N=C/c2cccc([N+](=O)[O-])c2)c(C)o1,27%,18%,12%,?,-7%,-16%
Cc1c(C(=O)N2C[C@@H](C)O[C@@H](C)C2)oc2c(F)cccc12,?,?,?,15µM*,·,·
Cc1ccccc1C(=O)Nc1cccc(NC(=O)c2ccccc2[N+](=O)[O-])c1,11%,-3%,3%,?,·,·
O=C(CSc1cn(CCNC(=O)c2ccccc2F)c2ccccc12)Nc1ccc(F)cc1,·,·,·,-18%,-9%,·
COc1ccc(-c2cc(C(=O)Nc3cc(S(=O)(=O)N4CCOCC4)ccc3N3CCOCC3)c3ccccc3n2)cc1,13%,2%,-14%,?,-16%,0%
O=c1c(N2CCc3ccccc3C2)csc2ccc(Br)cc12,·,·,·,9.5µM*,·,·
COc1ccc(C(=O)COc2cccc(NC(=O)c3ccco3)c2)cc1,-1%,-2%,-7%,15µM*,-10%,9%
Cn1c(SCc2nc3ccccc3s2)nnc1-c1cccs1,6%,18%,?,?,-12%,-11%
Cc1[nH]n(-c2ccccc2)c(=O)c1N=Nc1cccc(Cl)c1,17%,?,16%,9.5µM*,·,·
COc1ccc(-c2cc3c(=O)n(CC(=O)NCCCN4CCC(N5CCCCC5)CC4)ncn3n2)cc1,22%,?,9%,11µM*,·,·
CCSc1nnc(NC(=O)C(C)(C)C)s1,?,29%,?,?,26%,-3%
COc1ccc(CCNC(=O)C2CCC(=O)N(CC3CCCCC3)C2)cc1 (stereo not drawn),-3%,4%,-2%,-4%,·,·
O=C(N/N=C/c1ccc(Cl)cc1)c1cc(-c2cccnc2)nc2ccccc12,-18%,-32%,6%,-7%,-26%,1%
COc1ccc(OC)c(-c2csc(NC(=O)Cc3ccccc3OC)n2)c1,0%,0%,6%,9.5µM*,·,·
CCOc1ccc(CCNC(=O)c2ccc3nc(N4CCOCC4)sc3c2)cc1OCC,-4%,-1%,-10%,2%,·,·
COc1ccc(Cn2c(C(=O)O)c(CNCc3ccc(C)o3)c3ccc(OC)cc32)cc1,·,·,·,-1%,·,·
CC(C)(C)NC(=O)c1ccccc1-c1nc(-c2ccccc2Cl)no1,-4%,-2%,6%,12µM*,-8%,-4%
O=C(NCc1ccc(-n2cccc2)cc1)c1cccc(F)c1,16%,0%,-2%,-3%,-10%,-4%
CSc1ncccc1C(=O)Nc1ccc2nc(C)sc2c1,1%,23%,12%,17µM*,·,·
CSc1ccc(/C=N/NC(=O)c2sccc2C)cc1,0.63µM*,0.56µM*,1.8µM*,0.43µM*,2.5µM*,?
Cc1ccccc1/C=C1\OC(=O)c2ccccc21,-3%,-2%,4%,?,-3%,3%
O=C(CSc1ccc(-c2ccccn2)nn1)Nc1ccc(F)c(F)c1,-10%,-1%,?,13µM*,·,·
C[C@@H]1C(=O)O[C@H]2[C@H](O)[C@@]34[C@H]5C[C@@H](C(C)(C)C)[C@]36[C@@H](OC(=O)[C@@H]6O)O[C@@]4(C(=O)O5)[C@@]12O,-4%,-6%,1%,2%,·,·
Cc1cc(Cl)ccc1OCCCC(=O)N1CCCCC1,?,?,?,21µM*,5%,-1%
COc1ccc(O)c(/C=N/N2CCCCC2)c1,2µM*,3.2µM*,?,9.5µM*,·,·

# Screening data from PubChem BioAssay.
